Results from PubChem BioAssay AID624413 (The Scripps Research Institute Molecular Screening Center, 2012).
The campaign covered roughly 1,400 compounds. About 160 (11%) were called active. No stated cut-off is given here; in the data, active means inhibition above about 15%; inactive means the rest. A selection follows.

Assay: Jurkat T cell cytotoxicity, cytotoxicity control for T. brucei MetRS inhibitor project, luminescence, high throughput (AID 624413);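 further: 0% = vehicle and 100% = reference inhibitor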
Conditions: Jurkat cells viability, ATP luminescence; at 8.3 µM; stronger effect = higher value

Q: For O=C(Cn1c(NCCO)nc2ccccc21)c1ccc(Cl)cc1Cl, which inhibition is on record?
A: 4.95% (inactive)

Q: With CCN1CCCC1CNc1ncnc2c1[nH]c1ccc(F)cc12 (stereo not drawn) as the compound, how does the inhibition read?
A: -1.19% (inactive)

Q: With COc1ccccc1-n1c(SCC(=O)Nc2ccc(Cl)cc2)nc(O)c(Cc2ccccc2)c1=O as the compound, how does the inhibition read?
A: -1.69% (inactive)

Q: For O=C(NNC(=O)c1ccc(-n2cncn2)c([N+](=O)[O-])c1)c1ccccc1, which inhibition is on record?
A: 5.48% (inactive)

Q: For Cc1ccc(CNC(=O)CSc2nnc3c(n2)[nH]c2ccc(F)cc23)cc1, which inhibition is on record?
A: -1.93% (inactive)

Q: With Cc1ccc(-c2cnc(C(O)c3cc(Cl)cc(Cl)c3)[nH]2)cc1 (stereo not drawn) as the compound, how does the inhibition read?
A: 4.06% (inactive)

Q: Which inhibition does the source give for c1ccc2cc3c(NCCN4CCOCC4)ccnc3cc2c1 here?
A: 22.4% (active)

Q: For CC(C)OCCCNc1ncnc2c1[nH]c1ccc(F)cc12, which inhibition is on record?
A: 47.3% (active)

Q: With O=C(NCC(O)c1nc2ccccc2[nH]1)c1ccc(Br)cc1 (stereo not drawn) as the compound, how does the inhibition read?
A: 1.16% (inactive)

Q: With Cc1ccc(S(=O)(=O)c2c[nH]c3ccc(C)cc3c2=O)cc1 as the compound, how does the inhibition read?
A: 4.57% (inactive)

Q: With CCCCCCCC[n+]1cccc(C(=O)N2c3c(nc(N)[nH]c3=O)NC(C)C2C)c1 (stereo not drawn) as the compound, how does the inhibition read?
A: 10% (inactive)

Q: For Cc1ccc(NC(=O)C(C)c2cccc(C(=O)c3ccccc3)c2)cc1 (stereo not drawn), which inhibition is on record?
A: 1.82% (inactive)

Q: Which inhibition does the source give for CN(C(=O)CSc1nnc(Nc2ccccc2)s1)C1CCS(=O)(=O)C1 (stereo not drawn) here?
A: 3.56% (inactive)

Q: For O=C(CSCC(=O)Nc1cccc([N+](=O)[O-])c1)Nc1ccccc1, which inhibition is on record?
A: -0.93% (inactive)

Q: Which inhibition does the source give for O=C(Nc1ccc(S(=O)(=O)Nc2ncccn2)cc1)c1cncc(Br)c1 here?
A: -8.56% (inactive)

Q: For CCCCCn1nnnc1-c1nc2cc3ccccc3cc2[nH]c1=O, which inhibition is on record?
A: 55.2% (active)

Q: For O=C(/C(=N\O)n1cncn1)c1ccc(Br)cc1Br, which inhibition is on record?
A: -3.9% (inactive)

Q: Which inhibition does the source give for O=C(Cc1ccc(S(=O)(=O)N2CCOCC2)s1)Nc1ccc(Br)c(C(F)(F)F)c1 here?
A: 4.25% (inactive)

Q: For S=c1[nH]nc(CSCc2ccc(Cl)cc2Cl)n1-c1ccccc1, which inhibition is on record?
A: 7.09% (inactive)

Q: With O=C(Nc1ccccc1)Nc1nnc(COc2ccccc2F)s1 as the compound, how does the inhibition read?
A: 5.35% (inactive)

Q: With Fc1ccc(NC(=S)N2CCc3[nH]c4ccccc4c3C2)cc1 as the compound, how does the inhibition read?
A: -0.86% (inactive)

Q: With NS(=O)(=O)c1ccc(CCNC(=O)Nc2ccc(Cl)cc2)cc1 as the compound, how does the inhibition read?
A: 3.2% (inactive)

Q: For O=C(NCCN1CCOCC1)c1ccccc1N1C(=O)[C@@H]2Cc3c([nH]c4ccccc34)C(c3cccc(Cl)c3)N2C1=O (stereo partly drawn), which inhibition is on record?
A: -0.67% (inactive)

Q: With Cc1ccc(S(=O)(=O)c2c[nH]c3ccc(Cl)cc3c2=O)cc1 as the compound, how does the inhibition read?
A: 5.58% (inactive)

Q: For O=C(CSc1nc2ccccc2[nH]1)N/N=C/C=C\c1ccccc1[N+](=O)[O-], which inhibition is on record?
A: 0.15% (inactive)

Q: Which inhibition does the source give for Cc1ccc(N2C(=O)CC(NCc3ccc4c(c3)OCO4)C2=O)cc1Cl (stereo not drawn) here?
A: -6.39% (inactive)

Q: Which inhibition does the source give for O=C(O)c1ccc(NS(=O)(=O)c2ccc3c(c2)C(=O)c2cc(S(=O)(=O)Nc4ccc(C(=O)O)cc4)ccc2-3)cc1 here?
A: -0.7% (inactive)

Q: With CC(C)(C)c1ccc(/C=C2\SC(=O)N=C2N)cc1 as the compound, how does the inhibition read?
A: 7.36% (inactive)

Q: Which inhibition does the source give for OC(c1cc(Cl)cc(Cl)c1)c1ncc(-c2ccccc2C(F)(F)F)[nH]1 (stereo not drawn) here?
A: 6.67% (inactive)

Q: Which inhibition does the source give for c1ccc(CN=C2Nc3ccccc3CS2)nc1 here?
A: 0.23% (inactive)

Q: For CC(=O)c1ccc(NC(=O)c2ccc(-n3cncn3)c([N+](=O)[O-])c2)cc1, which inhibition is on record?
A: 2.58% (inactive)

Q: Which inhibition does the source give for CCO[C@@H]1OC(C(=O)NCc2nc3ccccc3[nH]2)=C[C@H](C2CCCCC2)[C@H]1CCCO here?
A: -0.5% (inactive)

Q: With NC1=NC(=O)S/C1=C\c1ccc(O)cc1 as the compound, how does the inhibition read?
A: 7% (inactive)

Q: Which inhibition does the source give for c1ccc2cc3[nH]c(CN4CCCCC4)nc3cc2c1 here?
A: -5.35% (inactive)

Q: With CSc1nsc(NC(=O)Nc2ccccc2)n1 as the compound, how does the inhibition read?
A: 10% (inactive)

Q: With COc1ccc(NC(=O)C(NC(C)=O)C(=O)NCc2ccccc2Cl)cc1 (stereo not drawn) as the compound, how does the inhibition read?
A: 3.32% (inactive)

Q: With CN(C(=O)CSc1nnc(-c2c[nH]c3ccccc23)o1)C1CCS(=O)(=O)C1 (stereo not drawn) as the compound, how does the inhibition read?
A: -7.37% (inactive)

Q: Which inhibition does the source give for Clc1ccc(-c2cc(C3CCNCC3)[nH]n2)c(Cl)c1 here?
A: -0.28% (inactive)

Q: Which inhibition does the source give for CCN(CC)C(=O)C(=O)c1cn(CC(=O)NCc2ccc3c(c2)OCO3)c2ccccc12 here?
A: 2.71% (inactive)

Q: For O=C(O)CCn1c(O)c(C=C2N=c3ccccc3=N2)sc1=S, which inhibition is on record?
A: 0.39% (inactive)

Q: For COC(=O)CN1C(=S)N(c2ccccc2)C(=O)C1CC(=O)Nc1ccc(Cl)cc1 (stereo not drawn), which inhibition is on record?
A: -3.1% (inactive)

Q: For Cn1c(CCCOc2ccc(Cl)cc2Cl)n[nH]c1=S, which inhibition is on record?
A: 1.8% (inactive)

Q: With COc1ccc(CCn2ccc(O)c(Cc3ccc(Cl)cc3Cl)c2=O)cc1OC as the compound, how does the inhibition read?
A: 9.61% (inactive)

Q: Which inhibition does the source give for O=C(Cn1c2[n+](c3ccc(C(F)(F)F)cc31)CCCCC2)Nc1c(F)cccc1F here?
A: 7.63% (inactive)

Q: For OCCNc1nc2ccccc2n1-c1ncnc2sc3c(c12)CCC3, which inhibition is on record?
A: 9.96% (inactive)

Q: With O=C(NCc1cccc(CNC(=O)Nc2cccc(O)c2)c1)Nc1cccc(O)c1 as the compound, how does the inhibition read?
A: 13.5% (inactive)

Q: Which inhibition does the source give for O=C(Nc1ccc(Cl)cc1)N1CCc2[nH]c3ccccc3c2C1 here?
A: 1.46% (inactive)

Q: With O=S(=O)(c1ccc(Br)cc1)N1CCC(c2nc3ccccc3[nH]2)CC1 as the compound, how does the inhibition read?
A: 35.4% (active)

Q: Which inhibition does the source give for COC(=O)/C(=C\Nc1ccccc1)NC(=O)c1ccc(Cl)cc1Cl here?
A: 11.3% (inactive)

Q: For O=C(Nc1cccc([N+](=O)[O-])c1)N1CCc2ccccc2C1, which inhibition is on record?
A: 17% (active)

Q: For COc1ccc(OCC(O)CNC(=O)Nc2ccc(Cl)cc2)cc1 (stereo not drawn), which inhibition is on record?
A: -6% (inactive)

Q: For O=[N+]([O-])c1ccc(N2CCN(c3ccc(O)cc3)CC2)c(Cl)c1, which inhibition is on record?
A: 1.76% (inactive)

Q: For Cc1cc(C)cc(NC(=O)N(C)Cc2ccccc2)c1, which inhibition is on record?
A: -0.98% (inactive)

Q: For O=C(CC(=O)Nc1ccc(Cl)c(Cl)c1)N/N=C/c1ccc(O)cc1, which inhibition is on record?
A: 3.68% (inactive)

Q: Which inhibition does the source give for O=C1CCCN1CCCNc1ncnc2c1[nH]c1ccccc12 here?
A: -1.7% (inactive)

Q: Which inhibition does the source give for Cc1ccccc1OCC(=O)NNC(=O)c1ccc(-n2cncn2)c([N+](=O)[O-])c1 here?
A: 5.5% (inactive)

Q: Which inhibition does the source give for Clc1ccccc1SCc1nc2ccccc2[nH]1 here?
A: 7.62% (inactive)

Q: For Cc1ccc(O)c(CNc2nc3ccccc3[nH]2)c1, which inhibition is on record?
A: 24.5% (active)

Q: Which inhibition does the source give for COc1ccc(-c2[nH]ncc2/C=N/NC(=O)c2cc(Br)ccc2O)c(OC)c1 here?
A: 2% (inactive)

Q: For CC(=N\NC(=O)c1cc(Br)ccc1O)/C(=N/O)C(=O)Nc1ccccc1, which inhibition is on record?
A: 9.24% (inactive)

Q: For CCCCN(C)Cc1c(C)[nH]c2ccc(Cl)cc2c1=O, which inhibition is on record?
A: -0.56% (inactive)

Q: For Oc1[nH]c2ccc(Br)cc2c1N=Nc1nn[nH]n1, which inhibition is on record?
A: -3.84% (inactive)

Q: Which inhibition does the source give for Cc1ccc(S(=O)(=O)N(C)C)cc1NC(=O)c1ccc(-n2cncn2)c([N+](=O)[O-])c1 here?
A: -2.08% (inactive)

Q: Which inhibition does the source give for Cc1c(CN2CCC(CO)(CCOc3ccccc3)CC2)[nH]c2ccc(Cl)cc12 here?
A: 13.6% (inactive)

Q: For O=C(NNc1cc(Cl)cc(Cl)c1)c1c(F)cccc1Cl, which inhibition is on record?
A: 1.84% (inactive)

Q: Which inhibition does the source give for O=C(OCc1nc2ccccc2[nH]1)C1CCCCC1 here?
A: -2.05% (inactive)

Q: Which inhibition does the source give for O=S(=O)(NCc1ccc(Cl)cc1Cl)c1cccs1 here?
A: -0.99% (inactive)

Q: For CCCCN1C[C@H](c2ccc(Br)cc2)[C@@H](CC(=O)Nc2ccc(Br)cc2)C1=O, which inhibition is on record?
A: 7.69% (inactive)
